Screens (PubChem)
Luc counter = Counterscreen for Luciferase (Kinase-Glo TM) Inhibition. 0.28% of 200,000 active. Luciferin 4-monooxygenase (Photuris pensylvanica), Q27757. AID 1379, 2008. Potency, µM (top dose mostly 38.3 µM), inactives show at the top dose activity change, negative = inhibition, actives largely listed as inhibitors. Kinase-Glo luciferase, ATP luminescence, 8 min; further: nearly all actives have a fitted effect of over 60% in size
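Light output from Kinase-Glo luciferase with luciferin and 10 uM ATP in 50 mM imidazole pH 7.2, KCl, MgCl2, Tween 20, BSA; compound pin-delivered, 8-min ambient incubation, then luminescence read.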
LMNA splice mod = qHTS Assay for Modulators of Lamin A Splicing | HeLa LMNA splicing GFP/RFP minigene ratio, 48 h | AID 1487, 2009 | 0.01% of 200,000 active | Potency, µM (titrated, usually from 46.1 µM), without a hit: at the top dose ratio change, negative = inhibition, most hits filed as inhibitors; active means well fitted inhibition curve with a large enough effect in the signal ratio, with a control signal flat, not every such curve was filed as active; inconclusive means small, poorly fitted or top-dose-only effect, or effect the other way, or a change in a side signal; the % refers to the signal ratio
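Read-out is the ratio of GFP to DsRed2 object intensity, acquired by 488 nm laser-scanning cytometry on HeLa lamin A-EGFP minigene reporter cells. Compound incubation 48 hrs at 37 °C in Opti-MEM with 2% FBS; DMSO 0.5% final.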
IMPase Li cell = qHTS Assay for Identifying the Cell-Membrane Permeable IMPase Inhibitors: Potentiation with Lithium | Potency, µM (doses to about 59.4 µM), for inactives: top-dose activity, negative = IMPase inhibition, usual class: inhibitors | 0.35% of 210,000 active | AID 1457, 2008 | CHO-M1 cells, IP1 TR-FRET (IP-One), carbachol + lithium;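 further: IP1 builds up when IMPase is blocked and the TR-FRET signal falls; plate controls were basal vehicle for no effect and high inhibitor control for full effect; nearly all actives have a fitted effect of over 50% in size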
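Steps: plate 2000 CHO-M1 cells per well and culture 16–30 h; add compound and lithium; incubate 30 min, 37C; add d2-IP1 tracer and Eu cryptate anti-IP1 antibody in lysis buffer; read after 10 min at room temperature.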
ALDH1A1 block = qHTS Assay for Inhibitors of Aldehyde Dehydrogenase 1 (ALDH1A1); Potency, µM (series often up to 75.3 µM), inactives show at the top dose activity, negative = inhibition, actives largely listed as inhibitors; 7.3% of 220,000 active; Aldehyde dehydrogenase 1A1 (Homo sapiens), P00352; Purified ALDH1A1, NADH fluorescence, propionaldehyde substrate; AID 1030, 2008; active means well fitted inhibition curve with a large enough effect, not every such curve was filed as active; inconclusive means small, poorly fitted or top-dose-only effect, or another doubt; inactive means no such curve, though single readings can be large or run the other way;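 further: plate controls were no enzyme wells and a reference inhibitor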
HPGD inh = qHTS Assay for Inhibitors of HPGD (15-Hydroxyprostaglandin Dehydrogenase); purified HPGD, NADH fluorescence kinetic, PGE2 substrate; Potency, µM, inactives show at the highest dose activity change, negative = inhibition, usual class: inhibitors; 4.3% of 150,000 active; AID 894, 2007; active means well fitted inhibition curve with a large enough effect, not every such curve was filed as active; inconclusive means small, poorly fitted or top-dose-only effect, or another doubt; inactive means no such curve, though single readings can be large or run the other way
Target sequence (P15428 whole entry, looked up): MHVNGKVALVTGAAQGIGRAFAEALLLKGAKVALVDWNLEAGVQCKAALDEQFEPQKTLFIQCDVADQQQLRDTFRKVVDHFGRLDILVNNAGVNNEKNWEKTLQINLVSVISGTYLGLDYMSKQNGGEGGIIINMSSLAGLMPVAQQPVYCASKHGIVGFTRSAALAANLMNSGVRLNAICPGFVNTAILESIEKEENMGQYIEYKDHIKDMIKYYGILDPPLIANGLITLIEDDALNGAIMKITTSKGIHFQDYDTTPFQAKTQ
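20 nM HPGD preincubated 15 min at room temperature with compound in 50 mM Tris-HCl pH 8, 0.01% Tween 20. Started with 1 mM NAD+ and 30 uM prostaglandin E2; NADH fluorescence (360/450 nm) read 5 times over 30-s intervals, last minus first.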
An asterisk follows results filed as active; ? = inconclusive; / = not tested or not shown; ! = a repeat was not active; [ ] = another dose, or the depositor's remark. An excerpt weighted towards active compounds, which were near 9% of everything screened. Unless noted, the call rests on the fitted dose curve; in most records, active means well fitted curve in the direction sought with a large enough effect; inconclusive means small, poorly fitted or top-dose-only effect, or another doubt; inactive means no such curve, though single readings can be large; an effect the other way counts as inactive or inconclusive. Unless noted, on the % scale 0 is the no-effect control and ±100 the full control effect; potency means the concentration at half of the fitted maximal effect.

SMILES	Luc counter	LMNA splice mod	IMPase Li cell	ALDH1A1 block	HPGD inh
O=C(c1ccco1)N1CCC2(CCCN(c3ccccn3)C2)CC1	0.8%	/	24.4%	?	-26.9%
Cc1cccc(OCCOc2ccccc2C=C(C#N)C#N)c1	-1.4%	?	6.6%	7.08µM*	-4.8%
N#Cc1ccc(OCC(=O)N/N=C2/CC(c3ccccc3)Oc3ccccc32)cc1 (stereo not drawn)	-1.4%	-0.1%	9.2%	2.5%	-8.5%
O=C(Nc1ccc(Cl)cc1)N1CCN(c2ccc3nnc(-c4ccc(F)cc4)n3n2)CC1	-1.0%	?	23.5%	28.2µM*	?
CC(=O)N[C@H](Cc1ccc(O)cc1)C(=O)O	-3.4%[7.66 µM]	/	-6.0%	-6.5%[13.5 µM]	-5.1%
CCOC(=O)N1CCN(C(=O)CSc2ccc(-c3ccc(OC)cc3)nn2)CC1	-2.8%	3.3%[46 µM]	-1.2%	-4.0%	/
COc1ccc2nc(NC(=O)CSc3ccccc3)sc2c1	3.2%	?	-31.9%[38.3 µM]	28.2µM*	-29.3%
CCOCCCNC(=O)/C(C#N)=C/c1ccc(Cl)c([N+](=O)[O-])c1	-0.6%	?	?	10µM*	/
CC(=O)c1ccc(NS(=O)(=O)c2ccc(CC(C)C)cc2)cc1	2.8%	?	15.0%[38.3 µM]	6.31µM*	?
CC(=O)Nc1ccc(NC(=S)Nc2ccc(F)cc2)cc1	-1.9%	-3.8%[46 µM]	5.9%	1.4%	/
COc1ccccc1CCNCc1ccc(OC)c(OCc2ccccc2)c1	-2.1%	?	14.0%	-12.4%	-8.5%
O=c1c2ccccc2nnn1CSc1nnc2sc3ccccc3n12	-27.5%	12.3%	6.5%[38.3 µM]	12.6µM*	-24.6%
COc1ccc(Nc2nc(N)nc(CSc3n[nH]c(-c4ccccc4)n3)n2)cc1	-7.1%	-15.5%	11.9%[38.3 µM]	2.1%	22.4µM*
CN(C)C(=O)C1CCC(=O)N1Cc1cccs1 (stereo not drawn)	-1.6%	/	-6.9%	-0.2%	/
Cc1c(C(=O)N2CCN(CCc3ccccc3)CC2)oc2ccccc12	0.3%	-1.4%	65.2%[38.3 µM]	14.1µM*	-4.3%
O=C(NC(=S)Nc1ccc(Cc2ccncc2)cc1)c1ccc(F)cc1	-2.3%	2.4%[46 µM]	20.1%	20µM*	/
CN(C)/C=N/c1sc2c(c1C#N)CCCCC2	-0.3%	?	-2.5%	3.98µM*	-23.9%
COc1ccc(C(=O)NC(=S)Nc2ccccc2N2CCOCC2)cc1Br	-1.4%	?	11.3%	?	-16.9%
CCOc1ncccc1C(=O)NCc1ccc(C)cc1	-0.8%	-1.0%	6.1%	-0.5%	15.8µM*
c1ccc(Cn2nnc3c(N4CCCCCC4)ncnc32)cc1	1.4%	?	57.1%[38.3 µM]	?	31.6µM*
CCN(CC)S(=O)(=O)c1cccc(C(=O)N/N=C/c2ccc(O)c(O)c2O)c1	-1.2%	-6.1%	25.2%	8.91µM*	25.1µM*
COc1cc(NS(=O)(=O)c2ccc(C)cc2)c2ncccc2c1	3.3%	?	12.6%	0.3%	?
CCOc1ccc(CNC(=O)CN2C(=O)CSc3c2c(C)nn3-c2ccccc2)cc1	/	-4.0%[46 µM]	/	/	/
COCCNC(C)C(=O)C12CC3CC(CC(C3)C1)C2 (stereo not drawn)	0.8%	2.8%	28.1%[38.3 µM]	8.7%	-5.7%
CCOc1ccccc1NC(=O)C(NS(=O)(=O)c1cccc2nsnc12)c1ccccc1 (stereo not drawn)	/	10.7%[46 µM]	/	/	/
Oc1cc2c(cc1O)C1c3ccc(O)c(O)c3OCC1(O)C2 (stereo not drawn)	?	/	4.3%	11.2µM*!	1.12µM*
O=C(NCCO)c1ccc(Cl)c(Cl)c1	-1.6%	?	-13.8%[38.3 µM]	2.4%	?
